In ChEMBL document CHEMBL3988442, “University of Dundee, Small-Polar-MMV Screening Library” (2021):
In all, about 38,000 compounds went through this assay and about 1,200 (3.2%) showed an effect of 50% or more. The median lay at about -58%. Only a selection was taken, and strong results are over-represented in it overall.

tested on: Plasmodium falciparum; experiment: Calibr Malaria Delayed Death Assay SOP; format: functional, organism-based; set-up: scale not given: in the data most compounds retested in dose-response had high values; settings: concentration 4.99e-06 (unit not given; other assays of the set use mol/L)

Row | Compound | Percent Effect
1 | Cc1cc(C(F)(F)F)nc(CCNC(C)Cn2nc(C)cc2C)n1 (stereo not given) | 25.86%
2 | COCCC(=O)Nc1nc2c(OC)cc(F)cc2s1 | -96.38%
3 | CC(=O)NCc1ccc(C(=O)N2CCCC(n3cncn3)C2)o1 (stereo not given) | -131.6%
4 | Cc1nc2c(c(N(C)C)n1)CCN(C(=O)c1ccc(N)nc1)C2 | -40.57%
5 | COCCN(C)C[C@@H]1CN(C(=O)c2cccc(C#N)c2)C[C@@H]1CO | -70.73%
6 | O=C(C1CCOCC1)N1CCC2(CCN(Cc3nccs3)CC2)CC1.O=C(O)C(F)(F)F | -69.08%
7 | CC(C)C(NC(=O)NCCNc1ncccn1)c1cccs1 (stereo not given) | -40.63%
8 | COc1ccc(F)c(-c2cc(C)nc(N)n2)c1 | -22.79%
9 | O=C(CNc1cc(-n2cnnn2)ccc1F)Nc1cc(F)ccc1F | 1.352%
10 | Cc1cc(C(=O)N2CCn3cc(CN4CCCCC4)nc3C2)no1 | -18.56%
11 | CNS(=O)(=O)c1cccc(C(C)NCc2ccc(C)o2)c1 (stereo not given) | 21.13%
12 | CCN(CC)c1nc(C)cc(C(=O)Nc2cnn(CC)c2)n1 | -148%
13 | Fc1ccc(CN2CCCC3(CCN(Cc4ncc[nH]4)C3)C2)cc1F (stereo not given) | 59.25%
14 | O=C1CN(C(=O)c2ccc(F)cc2)CC(O)CN1Cc1cccs1 (stereo not given) | 88.73%
15 | O=C(O)C1(O)CCN(c2ccc3cccc(Cl)c3n2)CC1 | -181.1%
16 | COCc1ncc(CN2CCC(Oc3ccc(OC)cc3)CC2)cn1 | -166.1%
17 | CN1CCN([C@H]2COC[C@@H]3CN(Cc4cccnc4)C[C@@H]32)CC1 | -16.78%
18 | CC(C)(C)c1nccc(C2(c3ccccc3Cl)CCNCC2)n1 | 75.06%
19 | CN(Cc1ccccc1)c1ncccc1CNC1CN2CCC1CC2 (stereo not given) | 62.39%
20 | CCC(CNC(=O)CNC(C)=O)Oc1cccc(F)c1 (stereo not given) | 84.82%
21 | CN1CCCc2c1nc1c(c2N)CCCC1.O=C(O)C(=O)O | 75.22%
22 | Cn1cnc2c(N3CCCC3)nc(C3CCN(CC4CC4)CC3)cc21.O=C(O)C(F)(F)F.O=C(O)C(F)(F)F | 68.79%
23 | O=C(CCN1CCCC(CO)(CC2CC2)C1)NCc1cccc(Cl)c1 (stereo not given) | 79.46%

Row | Compound | Percent Effect
24 | CCn1nccc1CNc1nc(N)nc2c1nc(C)n2C | -33.19%
25 | O=C(Cn1cc(-c2ccccc2)ncc1=O)NC1CCCCC1 | -177.8%
26 | CCc1ccc(CN2CCNC(C(=O)N3CCN(C)CC3)C2)o1 (stereo not given) | -22.63%
27 | O=C(O)C(F)(F)F.O=C(O)C(F)(F)F.O=S1(=O)c2ccccc2C2(CCN(Cc3cccnc3)C2)N1CC1CC1 (stereo not given) | -8.635%
28 | CCN(CC)S(=O)(=O)c1ccc(C(=O)NC(C)(C)C)cc1 | -100.9%
29 | Cc1ccc(-n2cc(CN3CCOCC(CN(C)C)C3)cn2)cc1C (stereo not given) | 38.47%
30 | CN(C)C(=O)CN1CCO[C@H]2CN(Cc3cccc(F)c3)C[C@H]21 | -27.48%
31 | Cc1ccc(C2CN(CCCC#N)CCO2)c(C)c1 (stereo not given) | -121.1%
32 | CNC(=O)[C@@H]1C[C@@H]2CCN(Cc3ccoc3)C[C@H]2O1 | -25.74%
33 | Cc1nccn1-c1ccc(C(C)NCCC(C)C)cc1 (stereo not given) | 48.4%
34 | CN(C)C(=O)CN1C[C@@H]2CC[C@H](C1)N(C/C=C/c1ccc(F)cc1)C2 | 41.87%
35 | O=C(c1ccon1)N1CCN(c2ccncc2Cl)CC1 | -22.81%
36 | Cc1cc2ccccc2n1CCC(=O)N1CCCC(O)(CN(C)C)CC1 (stereo not given) | 54.68%
37 | CCN1CCc2[nH]cnc2C12CCN(C(=O)CCc1cccs1)CC2 | -14.54%
38 | CC(O)CN1CCC(CNCc2cccc(C(N)=O)c2)CC1 (stereo not given) | -77.28%
39 | Cn1nccc1NC(=O)c1cccc(CN2C[C@H]3CC[C@@H](C2)N3)c1 | -132.7%
40 | CCS(=O)(=O)c1ccccc1C(=O)N1CCCC(n2cccn2)C1 (stereo not given) | -21.75%
41 | Cc1c(C(=O)N2CCCC2c2cnn(C)c2)cnn1-c1ccccc1 (stereo not given) | -71.93%
42 | Fc1cccc(CN2CCOC3(COCCN(CC4CC4)C3)C2)c1.O=C(O)C(F)(F)F.O=C(O)C(F)(F)F (stereo not given) | 61.62%
43 | Cc1cnn(Cc2ccc(NC(=O)N3CCCC3)cc2)c1 | -108.6%
44 | CC(C)(C(=O)NCC1CCN(Cc2ncc[nH]2)C1)c1ccccc1 (stereo not given) | -18.61%
45 | Cl.NC(Cc1nc(-c2ccccc2)no1)c1ccccc1 (stereo not given) | -266.4%
46 | Cc1nc(CN2CCCC(NCc3nc4ccccc4s3)C2)no1 (stereo not given) | -31.98%

Row | Compound | Percent Effect
47 | O=C(NC1CC1)N1CCn2c(Cn3cccn3)cnc2C1.O=C(O)C(F)(F)F | -67.84%
48 | CN1CCCN(c2nccc(-c3c[nH]c4ccc(Br)cc34)n2)CC1 | 40.41%
49 | CC(NCc1ccc(OCC(N)=O)cc1)c1ccc(Cl)cc1.Cl (stereo not given) | 12.76%
50 | O=C1CC(c2ccc(C(=O)O)cc2)c2c(sc3c2CCCC3)N1 (stereo not given) | -5.696%
51 | O=C(CN1CCCC1Cn1cncn1)Nc1ccnn1C1CCCC1 (stereo not given) | -46.57%
52 | CN(C)CCN(C)C(=O)Cc1ccc2c(c1)OCCO2.O=C(O)CC(O)(CC(=O)O)C(=O)O | -18.25%
53 | COC(=O)C1CN(Cc2nc(-c3ccccc3)cs2)C[C@@H](C)O1 (stereo not given in full) | -63.3%
54 | CC(C)[C@]1(O)CN(C(=O)C2(Cn3cccn3)CC2)C[C@H]1C | -13.49%
55 | CN1CCC2(CC1)CN(Cc1ccc(C3CCCCO3)o1)CCCN2C (stereo not given) | 80.31%
56 | NC(=O)c1ccc(CN2CCC(N3CCCC3)CC2)cc1 | -126.8%
57 | Cc1cccc(C(=O)Nc2cccc3c2CCCC3)n1 | -261.8%
58 | Nc1nnc(SCc2cc(=O)n3c4c(sc3n2)CCCC4)s1 | -2.534%
59 | O=C(NCC1CC1)C1CCC2(CCN(C(=O)c3ccccn3)CC2)O1.O=C(O)C(F)(F)F (stereo not given) | -137.4%
60 | Cc1nn(CC(=O)N2CCN(Cc3cnn(C)c3C)CC2)cc1Cl | -81.13%
61 | CC(C)(C)c1cc2ncn(CCCN3CCCCC3CO)c(=O)c2s1 (stereo not given) | -23.08%
62 | CC(O)CNc1nc(-c2cccnc2)nc2c1CCC2 (stereo not given) | -47.48%
63 | CC(C)Oc1ccccc1-c1cc(CN)ccc1F | 60.74%
64 | O=C(c1ccc(=O)[nH]c1)N1CCCC1c1nc2cc(F)ccc2[nH]1 (stereo not given) | -157.5%
65 | N#Cc1ccccc1CN1CCCC(c2nccn2CC2CC2)C1 (stereo not given) | 10.64%
66 | Fc1ccccc1C1NCCc2cc3c(cc21)OCCO3 (stereo not given) | -25.34%
67 | O=C(c1ccc(-n2cnnc2)cc1)N1CCC(Nc2cccnn2)CC1 | -15.7%
68 | Cc1cc(NC(=O)CN2CCCC2c2noc(C(C)C)n2)no1 (stereo not given) | -88.6%
69 | CCn1cnnc1C1CCN(C(=O)c2cc(C)c(C)s2)CC1 | -85.96%

Row | Compound | Percent Effect
70 | Fc1ccc(CN2CCCCC2Cn2cncn2)c2ncccc12 (stereo not given) | 64.52%
71 | O=C1Nc2ccccc2/C1=C1\CCCCN1 | -131%
72 | CN(C)C(=O)N1CCC2(CC(=O)N(c3cccc(C#N)c3)C2)C1 (stereo not given) | -56.91%
73 | CC(C)CN1CCC2(CC1)CC(NS(C)(=O)=O)c1ccccc1O2.O=C(O)C(F)(F)F (stereo not given) | -52.98%
74 | CC[C@@H](C)[C@@H](N)C(=O)Nc1cccc(-c2cnc(NCCO)nc2)c1 | -39.72%
75 | NC(=O)C1(c2cnccn2)CCCN1Cc1ccccn1 (stereo not given) | -37.82%
76 | COCC(=O)N(Cc1cccc(C)c1)Cc1ccccc1OC | -1.416%
77 | Cc1cc(CN2CCOC(CNc3cccnn3)C2)no1 (stereo not given) | -113%
78 | CN(Cc1noc2c1CCCC2)C(=O)Nc1cncc(F)c1 | -40.24%
79 | CC(C)C(=O)N1CCN(CC(O)c2cc(Cl)ccc2Cl)CC1 (stereo not given) | -47.78%
80 | CN1CCN(c2ccc(Br)cc2NC(=O)c2ccco2)CC1 | 52.34%
81 | Fc1ccc(CN2CCOC(Cn3cncn3)C2)c2ncccc12 (stereo not given) | -95.84%
82 | CN1C(Cn2cccn2)C[C@@H]2CN(Cc3ccccn3)CC[C@@H]21.O=C(O)C(F)(F)F.O=C(O)C(F)(F)F.O=C(O)C(F)(F)F.O=C(O)C(F)(F)F (stereo not given in full) | 41.52%
83 | Cc1noc([C@H]2CC[C@@H]3[C@@H](CCN3c3ncccn3)O2)n1 | -94.2%
84 | O=C(CSC1CCc2ccccc2NC1=O)NCc1ccccc1 (stereo not given) | -28.24%
85 | COCCN(Cc1ccccc1Cl)c1nc(CCN)nc2ccccc12 | 89.02%
86 | CC(C)(C)c1ncc(CNCC2CCCn3ccnc32)s1 (stereo not given) | 11.38%
87 | CO[C@H]1CCN(Cc2c(C)noc2C)[C@@H]2CN(Cc3cccnc3)C[C@H]12.O=C(O)C(F)(F)F.O=C(O)C(F)(F)F.O=C(O)C(F)(F)F | -19.09%
88 | OCc1cccc(CNCc2cccc3c2OCCO3)c1 | 41.91%
89 | Cc1cc2[nH]c(=O)oc2cc1S(=O)(=O)N1CCC(N2CCCC2=O)CC1 | -16.02%
90 | Cc1ccc(-c2nc(CN3CCn4c(nnc4C4CC4)C3)co2)c(C)c1 | -40.53%
